Assay results reported in PubChem BioAssay AID738 (SRMLSC, 2007).
Hit rate of the full screen: of about 98,000 compounds, about 4,900 (5%) were called active. The list comes from a sample in which actives are over-represented; it also holds similar structures and randomly drawn compounds. Unmarked numbers belong to inactive results. Cut-off read from the data, not from the text of the source: active = inhibition above about 30%; inactive = the rest.

Experiment: yeast control strain growth suppression – counter-screen for post-Golgi transport modulator project, primary screen (AID 738)
Details: efflux-deficient yeast background strain, growth absorbance A615, 16 h; at 10 µM; hits give high values

Row | Compound | inhibition
1 | O=C(Cc1ccc(S(=O)(=O)N2CCOCC2)s1)NCCC(c1ccccc1)c1ccccc1 | 22.9%
2 | COC(=O)c1c(CCl)noc1C(=O)NC(C)C | -6.4%
3 | O=C1COc2ccc(NC(=O)N3CCN(c4ccc(F)cc4)CC3)cc2N1 | -5.66%
4 | CC(=O)c1cccc(NC(=O)Nc2ccc(C)cc2)c1 | 0.29%
5 | O=c1c(-c2ccccc2)coc2c(CN3CCOCC3)c(O)ccc12 | 10.4%
6 | CC(=O)Nc1ccc(N2C(=O)C3C4CC(=O)C(c5ccccc54)C3C2=O)cc1 (stereo not given) | -8.39%
7 | CCOC(=O)N1CCN(C(=O)c2ccc3c(c2)N(Cc2ccc(C)cc2)CCS3)CC1 | 34.6% (active)
8 | Cc1[nH]nc(-c2ccc(OCc3cnn(-c4ccccc4)c3)cc2O)c1Oc1ccc(Cl)cc1 | 0%
9 | CC1=CC(C)(C)N(C(=O)CSc2nnc(-c3ccccc3)o2)c2ccc(C)cc21 | 72.6% (active)
10 | Cc1cccc(NC(=O)c2ccc3ccccc3n2)n1 | 12.6%
11 | O=C1c2ccccc2C(=O)c2c1cccc2N1CCN(CCO)CC1 | 9.4%
12 | CCCC(=O)N1CCc2[nH]c3ccccc3c2C1 | -9.39%
13 | O=C(O)c1ccccc1-c1ccccc1C(=O)Nc1cccc2ccccc12 | 9.42%
14 | Cc1ccc2oc(=O)c3cnn(CC(=O)N4CCN(c5ccccn5)CC4)c3c2c1 | -3.03%
15 | O=C(Nc1cccc2ncccc12)C(Cl)(Cl)Cl | 8.77%
16 | CC(C)Cn1c(N)c(C(=O)NCc2cccs2)c2nc3ccccc3nc21 | 35.7% (active)
17 | O=[N+]([O-])c1ccc(Oc2ccc(F)cc2Br)c2ccncc12 | 68.3% (active)
18 | Cn1cccc1Cc1nnc(SCC(=O)NCCc2ccccc2)n1-c1ccc(F)cc1 | 2.46%
19 | Cc1ccc(S(=O)(=O)N2CCC(C(=O)NCC3CCCO3)CC2)cc1 (stereo not given) | 11.9%
20 | COC(=O)Cc1cc(=O)oc2c(C)c(O)ccc12 | 7.59%
21 | N#Cc1nc(-c2ccc(OCc3ccccc3)cc2)oc1NCCCN1CCOCC1 | 14.1%
22 | COc1ccc(C(=O)NC(=S)Nc2ccccc2N2CCN(S(C)(=O)=O)CC2)cc1OC | 31.7% (active)
23 | Cc1ccc(NC(=O)N2CCC(c3nc4c(nnn4Cc4c(F)cccc4Cl)c(=O)[nH]3)CC2)cc1 | 8.76%
24 | Cn1c(=O)n(C)c2cc(/C=N/NC(=O)c3cccc(Br)c3)ccc21 | -10.6%

Row | Compound | inhibition
25 | N#C/C(=C(/O)COc1cccc2ccccc12)c1nc2ccccc2[nH]1 | -2.22%
26 | CCNC(=S)NNC(=O)Cc1ccccc1 | 8.07%
27 | CC(=O)c1cccc(NC(=O)C2CCCN2S(=O)(=O)c2cccc3nsnc23)c1 (stereo not given) | 18.2%
28 | C/C(=N\NC(=O)c1ccccc1C)c1ccc(N2CCOCC2)cc1 | -0.44%
29 | CC(=O)N1CCN(c2cccc(C)c2C)CC1 | 3.94%
30 | O=C(NCCc1ccccn1)c1cc(C(=O)C2CCCCC2)c[nH]1 | -1.83%
31 | O=C(O)COc1ccc(-c2nccc(-c3cccs3)n2)cc1 | 0.28%
32 | Cc1ccc(-c2n[nH]c(=S)n2/N=C/c2cc3c(cc2[N+](=O)[O-])OCO3)cc1 | -11.7%
33 | Cc1ccc(S(=O)(=O)N(CC(=O)N/N=C/c2ccc(F)cc2)c2cccc3cccnc23)cc1 | 6.82%
34 | Cc1ccc(-n2c(C)cc(/C=C(\C#N)C(=O)NCC3CCCO3)c2C)cc1 (stereo not given) | 10.8%
35 | COc1ccc(C(=O)NNC(=O)c2cnccn2)cc1[N+](=O)[O-] | 7.69%
36 | CCOC(=O)CSC1=C(C#N)C(c2ccco2)C(C(=O)OCc2ccccc2)=C(C)N1 (stereo not given) | 24.9%
37 | Cc1cc2c(cc1C)N(C(=O)CN1C(=O)c3ccccc3C1=O)C(C)(C)c1ssc(=S)c1-2 | 32.6% (active)
38 | CCC(C)NC(=O)c1c(N)n(/N=C/c2cccs2)c2nc3ccccc3nc12 (stereo not given) | -2.86%
39 | O=C(CSc1nc2ncccc2[nH]1)Nc1ccc2c(c1)OCCO2 | 0.61%
40 | Cn1c(CO)cnc1SCc1ccccc1 | 9.24%
41 | NC(N)=N/N=C/c1ccc(OCc2ccc(Cl)cc2Cl)cc1 | 67.2% (active)
42 | COc1ccc(-c2nc(CS(=O)CC(=O)N3CCc4ccccc4C3)c(C)o2)cc1 (stereo not given) | 4.85%
43 | CCOc1ccc(-n2c(N)c(C(=O)NCC3CCCO3)sc2=S)cc1 (stereo not given) | 3.93%
44 | COc1ccc(Cl)cc1C(=O)NCC#N | 18.5%
45 | COc1ccccc1Nc1ncnc2c1oc1ccccc12 | 31.2% (active)
46 | CCOc1ccc(-c2cn(S(=O)(=O)c3cccc4nsnc34)nc2N)cc1 | 53.9% (active)
47 | O=C(CSc1nnc(-c2ccccc2)o1)N1CCOCC1 | 7.42%
48 | O=c1cc(N2CCN(Cc3ccccc3)CC2)c(-c2ccccc2)n[nH]1 | 23.1%

Row | Compound | inhibition
49 | O=C(Nc1ccccc1N1CCCCC1)c1cccc(F)c1 | 31.6% (active)
50 | COc1ccc(-c2cc(C(=O)n3cnc4ccccc43)c3ccccc3n2)cc1 | 15.1%
51 | O=C(NCCCn1ccnc1)Nc1ccc(Cl)cc1Cl | 0.62%
52 | CC(C)Cn1c(CN(Cc2ccccc2)Cc2ccccc2)nc2c1c(=O)n(C)c(=O)n2C | 33.1% (active)
53 | CC(Sc1nc2ccccc2c(=O)n1Cc1ccco1)C(=O)c1ccccc1 (stereo not given) | 20.6%
54 | Cc1cccc2cc(CN(Cc3ccc4c(c3)OCO4)Cc3nnnn3C3CCCC3)c(=O)[nH]c12 | 20.4%
55 | CCOC(=O)N1CCN(C(=O)C2CCN(c3ncnc4c3sc3cccc(F)c34)CC2)CC1 | 2.07%
56 | CCOC(=O)c1ccc(NC(=O)CSc2ncccn2)cc1 | 31.1% (active)
57 | O=C(Nc1sc2c(c1-c1nc3ccccc3[nH]1)CCCC2)C1CC1 | 3.43%
58 | O=C(Nc1ccc2ccccc2c1)Nc1ccc2snnc2c1 | 67.9% (active)
59 | Cn1c(=O)n(C)c2cc(C(=O)Nc3ccc4c(c3)OCO4)ccc21 | 1.14%
60 | CCOC(=O)CSC1=C(C#N)C(c2sccc2C)CC(=O)N1 (stereo not given) | 11.5%
61 | Cc1cccc2cc(CN(Cc3nnnn3Cc3ccccc3)C3CCCC3)c(=O)[nH]c12 | 13.2%
62 | Cc1nc2ccccc2c2oc(C(=O)NCCCN3CCC(C)CC3)cc12 | 38.5% (active)
63 | CC(Cc1cccs1)NC(=O)NC1CCCCC1 (stereo not given) | 4.21%
64 | CCC(O)CNc1nc(-n2nc(C)cc2C)nc2sc3c(c12)CC(C)(C)OC3 (stereo not given) | -1.72%
65 | CCOc1ccc(C(CCc2ccccc2)NC(=O)c2ccc(OC)c(OC)c2)cc1OCC (stereo not given) | -3.35%
66 | O=C(Nc1cccc2ncccc12)c1ccc(-c2ccc(Cl)cc2Cl)o1 | 37.2% (active)
67 | CCCCCCC(=O)Nc1nc(C)c(-c2csc(Nc3cccc(OC)c3)n2)s1 | 3.51%
68 | COc1ccc(-c2nc3ccccc3n2CCC(C)C)cc1OC | 44.3% (active)
69 | CCc1cc(C(c2ccccc2OC)N2CCOCC2)c(NC(=O)c2ccccc2)s1 (stereo not given) | 14.6%
70 | CCc1nc(Nc2ccc3nccnc3c2)c2oc3ccccc3c2n1 | 4.28%
71 | CCOC(=O)c1[nH]c2ccc(C)cc2c1N=C(C)N(C)C | 30.6% (active)
72 | N=c1c2c(-c3ccccc3)c(-c3ccccc3)oc2ncn1Cc1ccco1 | 26.2%

Row | Compound | inhibition
73 | O=C(N/N=C/c1ccsc1)c1cc(O)cc(O)c1 | 1.53%
74 | CCn1c(C)nc2c1C(=O)c1ccccc1C2=O | 4.03%
75 | COc1ccc(Cl)cc1C(=O)Nc1ccc(N(C)C(C)=O)cc1 | 32.4% (active)
76 | COC(=O)c1ccc(C(=O)Nc2cc(Cl)ccc2Cl)cc1NC(=O)c1ccccc1C | 1.48%
77 | Cn1c(C(=O)NCCCN2CCCCC2)cc2sccc21 | 2.29%
78 | O=C(NCCCN1CCOCC1)c1cc2c(s1)CCC2 | -14.4%
79 | CC(C)c1ccc(Nc2ncccc2C#N)cc1 | 7.46%
80 | COc1ccc2c(c1OC)C(=O)c1ccccc1C2=O | 1.8%
81 | CC(=O)NS(=O)(=O)c1ccc(NC(=S)NC(=O)C(C)(C)C)cc1 | -5.72%
82 | O=C(CSc1ncnc2c1cnn2CCc1ccccc1)Nc1ccc(F)cc1 | -3.75%
83 | O=C(COC(=O)c1ccccc1SCC(=O)NC1CCCCC1)NC1CCCCC1 | 0.43%
84 | ONC(=Nc1ccccc1)c1ccccc1Cl | 24.2%
85 | O=C(CC12CC3CC(CC(C3)C1)C2)Nc1ccc2c(c1)COC2=O | 42.7% (active)
86 | CCOC(=O)c1c(-c2ccccc2)csc1NC(=S)NC(=O)c1ccccc1 | 15.1%
87 | Cc1nn(CCOc2ccccc2)c(=O)n1-c1ccccc1F | 14%
88 | CC(=O)c1nn(-c2cccc(Br)c2)cc1C(=O)c1cccc2ccccc12 | 8.1%
89 | Oc1ccccc1/C=N/n1c(-c2cccs2)n[nH]c1=S | 7.52%
90 | COc1ccc(C(=O)Nc2cc(C)ccc2NC(=O)COc2ccccc2)cc1 | -12.5%
91 | O=C(/C=C/c1ccco1)Nc1cccc(-c2nc3ccccc3[nH]2)c1 | 14.9%
92 | CC(=O)c1sc(NC(=O)c2cccc3ccccc23)nc1C | -0.59%
93 | CCc1ccccc1N(CC(=O)N1CCN(c2ccccc2F)CC1)S(C)(=O)=O | 3.45%
94 | CC1Cc2ccccc2N1CC(=O)Nc1ccc2c(c1)OC(F)(F)O2 (stereo not given) | 17.9%
95 | O=C(NNC(=O)c1cccnc1)Nc1ccccc1 | 8.65%
